Screening results (PubChem BioAssay)
In the library only some 12% were active in any assay of this set; here they are far more common.
Pf growth 48h = Primary qHTS for delayed death inhibitors of the malarial parasite plastid, 48 hour incubation. P. falciparum luciferase growth in erythrocytes, 48 h. Potency, µM (highest dose often 28.7 µM), usual class: inhibitors. actives 5.9% (n = 310,000). AID 504832, 2011
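Parasite viability was followed by luminescence of a genomically integrated firefly luciferase. Cultures held 0.1% parasitemia at 2% hematocrit (final), incubated under 5% CO2 at 37 C.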
Pf growth 96h = Primary qHTS for delayed death inhibitors of the malarial parasite plastid, 96 hour incubation; Potency, µM (top dose mostly 28.7 µM), most hits filed as inhibitors; actives 6.9% (n = 320,000); P. falciparum luciferase reporter growth, 96 h
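Compounds incubated with erythrocytes infected by luciferase-expressing P. falciparum (2% hematocrit, 0.05% parasitemia final) for 96 hours, 37 C in 5% CO2. Growth inhibition scored as decreased luciferase luminescence.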
Sm TGR inh = qHTS Assay for the Inhibitors of Schistosoma Mansoni Peroxiredoxins | Schistosoma mansoni thioredoxin glutathione reductase (TGR), Q962Y6 | Potency, µM (highest dose often 114 µM), most hits filed as inhibitors | actives 3% (n = 360,000) | purified TGR, DTNB reduction, TNB absorbance 405 nm; also: nearly all actives have a fitted effect of over 60% in size
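Kinetic colorimetric format: TGR-catalysed, NADPH-driven DTNB reduction monitored via TNB absorbance. Enzyme dispensed at 20 nM; compound exposure 15 min at room temperature before reaction start.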
AmpC inh detg = qHTS Inhibitors of AmpC Beta-Lactamase (assay with detergent). AmpC hydrolysis of nitrocefin, absorbance 480 nm, 0.01% Triton. P00811. actives 0.041% (n = 370,000). Potency, µM (doses to about 114 µM), actives largely listed as inhibitors; also: nearly all actives have a fitted effect of over 25% in size
Target sequence (P00811 whole entry, looked up): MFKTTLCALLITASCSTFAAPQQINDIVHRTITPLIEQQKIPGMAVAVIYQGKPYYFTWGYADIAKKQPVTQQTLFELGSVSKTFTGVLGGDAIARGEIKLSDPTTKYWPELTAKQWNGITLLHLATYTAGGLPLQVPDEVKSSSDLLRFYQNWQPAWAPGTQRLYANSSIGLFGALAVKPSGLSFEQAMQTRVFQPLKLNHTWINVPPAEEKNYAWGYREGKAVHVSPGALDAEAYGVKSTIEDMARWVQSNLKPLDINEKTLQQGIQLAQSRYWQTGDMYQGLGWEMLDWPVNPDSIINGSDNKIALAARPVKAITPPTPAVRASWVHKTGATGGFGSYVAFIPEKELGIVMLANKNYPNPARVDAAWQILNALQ
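20 mM phosphate pH 7.0 + 0.01% (detergent screen) or 0.0001% Triton X-100; 5.3 nM AmpC reagent; cpd preinc 15 min RT; nitrocefin (800 uM stock) to start; A480 q20 s × 4 min; Activity was normalised to no-enzyme and no-compound control wells.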
AmpC inh no detg = qHTS Inhibitors of AmpC Beta-Lactamase (assay without detergent). P00811. AmpC nitrocefin hydrolysis, absorbance 480 nm, 0.0001% Triton. Potency, µM (titrated, usually from 57.1 µM), most hits filed as inhibitors. actives 0.52% (n = 330,000); also: nearly all actives have a fitted effect of over 20% in size
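20 mM phosphate pH 7.0 + 0.01% (detergent screen) or 0.0001% Triton X-100; 5.3 nM AmpC reagent; cpd preinc 15 min RT; nitrocefin (800 uM stock) to start; A480 q20 s × 4 min; Activity was normalised to no-enzyme and no-compound control wells.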
SARS PLpro yeast = qHTS of Yeast-based Assay for SARS-CoV PLP | S. cerevisiae expressing SARS-CoV PLpro, growth rescue | Potency, µM (top dose mostly 32.9 µM), actives largely listed as activators | actives 0.19% (n = 330,000); calls by dose curve; also: nearly all actives have a fitted effect of over 55% in size
Hits are given with their value; n = inactive; u = inconclusive; x = not tested or not shown; [ ] = dose if it differs, or a comment. Unless noted, calls follow the shape of the dose curve; as a rule, active = well fitted curve in the direction sought with a large enough effect; inconclusive = small, poorly fitted or top-dose-only effect, or another doubt; inactive = no such curve, though single readings can be large; an effect the other way counts as inactive or inconclusive.

SMILES	Pf growth 48h	Pf growth 96h	Sm TGR inh	AmpC inh detg	AmpC inh no detg	SARS PLpro yeast
CS(=O)(=O)Nc1cccc(C2=NN(C(=O)CCCC(=O)O)C(c3cccs3)C2)c1 (centres undefined)	n[0.00184 µM]	n	n	n	n	n
O=C(Nc1cccc(S(=O)(=O)N2CCCCC2)c1)C1CCCN1S(=O)(=O)c1ccccc1F (centres undefined)	10µM	u	n	n	n	n
Cc1ccc(-c2c(C(=O)N3CCN(c4cccc(C)c4)C(C)C3)oc(=O)c3ccccc23)cc1 (centres undefined)	x	x	n	n	x	x
Cc1cccc(NCc2ccccc2O)n1	u	n	n	n	n	n
COCc1ccc(C(=O)N2CCCCC2C(=O)Nc2ccc(-n3nc(C)cc3C)cc2)o1 (centres undefined)	n	12µM	n	n	n	n
CCN1c2ccccc2-c2nc3ccccc3n2C1c1cccnc1 (centres undefined)	9.28µM	n[5.75 µM]	n	n	n	n
COc1ccc(C)cc1NC(=O)CSc1nc(=O)n(Cc2ccco2)c2c1CCC2	x	x	35µM	n	x	x
O=C(c1ccccc1)c1ccccc1N1C(=O)C=CC1=O	u	n	0.56µM	u	n	n
CCCN1CCN(CCCNC(=S)Nc2ccc3nc(N4CCN(CC)CC4)cc(C)c3c2)CC1	u	n	n	n	n	n
Cc1cc(C)c[n+](-c2[nH]c(=O)sc2/C=N/NC([S-])=Nc2ccccc2)c1	n	n	n	n	n	n
CCOC(=O)c1cnn2c(C(F)(F)F)cc(-c3ccco3)nc12	n	n	n	u	n	n
Cc1ccc(N2C(=O)C(CN(C)C)C2c2ccccc2)cc1 (centres undefined)	u	u	n	n	n	n
COC(=O)C1=C(C)N(Cc2ccccc2)C(=NCCN2CCOCC2)N[C@H]1CCc1ccccc1	n	n	n	n	n	n
O=C(Nc1cccc(Cl)c1N1CCCC1)c1cc2ccccc2o1	n	1.3µM	n	n	n	n
CC1CCN(CC(O)Cn2c3ccccc3c3ccccc32)CC1 (centres undefined)	u	u	n	n	n	n
CCOC(=O)c1[nH]c2ccccc2c1NC(=O)c1ccccc1F	x	x	n	n	x	x
CCOc1ccc(N2CC(C(=O)N3CCCC3)CC2=O)cc1 (centres undefined)	n	11.7µM	n	n	n	n
O=C(c1ccc(Cn2cc(Br)cn2)cc1)N1CCN(c2ccccc2)CC1	n	n[5.75 µM]	n	n	n	n
C=C(C)C1CC=C(C)/C(=N/NC(=O)c2ccccc2[N+](=O)[O-])C1 (centres undefined)	u	n	n	n	15.8µM	n
COc1ccc(CN(Cc2cc3cc(OC)c(OC)cc3[nH]c2=O)C(=O)NC2CCCCC2)cc1	x	1.7µM	n	n	n	n
CCN(CC)CCOC(=O)c1ccc(N/C=C(/C#N)c2nc(-c3cccc(OC)c3)cs2)cc1	u	0.465µM	n	n	n	n
Cc1cc(C)n(C(=O)c2cc(F)c(F)cc2C)n1	n	n	n	n	n	n
CC(C)Cn1c2c(c(=O)[nH]c1=O)C(C(F)(F)F)(C(F)(F)F)N=C(CCC1CCCCC1)N2	9.3µM	n	n	n	n	n
Cc1cc(N2CCN(C)CC2)nc2ccc(NC(=S)NCCN3CCc4ccccc4C3)cc12	9.28µM	u	n	n	n	n
CCCCCCCCCCCCCC[n+]1ccc(C)cc1	0.849µM	0.849µM	x	x	x	x
C#CCn1cc(/C=N/Nc2nc3ccccc3[nH]2)c2ccccc21	u	n	n	n	n	n
